Bioassay records: PubChem BioAssay, National Center for Advancing Translational Sciences (NCATS)
ELG1 genotoxic: induces genotoxicity in HEK293T cells with luciferase-tagged ELG1; HEK293T ELG1-luciferase reporter, luminescence, 16 h; actives 1.3% (n = 330,000); Potency, µM (highest dose often 46 µM), for inactives: top-dose activity change, positive = activation, hits mostly activators; AID 504466; also: % of control where 0% means no effect; nearly all actives have a fitted effect of over 60% in size
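Reporter readout depends on ELG1 protein level, which increases with genetic stress. After 16 hr compound exposure at 37 °C, luciferase activity was quantified using ONE-Glo.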
Rab9 promoter act: activates the Rab9 promoter. Huh7 Rab9 promoter-luciferase reporter, luminescence, 24 h. Potency, µM (series often up to 9.22 µM), without a hit: top-dose activation, negative = inhibition, hits mostly activators. actives 2.8% (n = 320,000). AID 485297; also: % of control where 0% means no effect; nearly all actives have a fitted effect of over 60% in size
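Measured in stably transfected Huh7 cells bearing a Rab9 promoter–luciferase construct: 24 h compound treatment at 37 °C, followed by luminescence detection.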
uPA surface inh: inhibitors of cell surface uPA generation. cell surface uPA generation assay, qHTS. Potency, µM (top dose mostly 38.3 µM), for inactives: at the top dose activity change, negative = inhibition, hits mostly inhibitors. actives 0.31% (n = 330,000). AID 540303; active = well fitted inhibition curve with a large enough effect; inconclusive = small, poorly fitted or top-dose-only effect; inactive = no such curve, though single readings can be large or run the other way; tested in mouse RAW 264.7 cells; also: % is scaled to controls: 0 for no effect and ±100 for the full control effect; nearly all actives have a fitted effect of over 55% in size
SMN2 splice enh: increases expression of the SMN2 splice variant. actives 2.8% (n = 210,000). HEK293 SMN2-luciferase splicing reporter, luminescence, 30-36 h. Potency, µM (highest dose often 46.1 µM), for inactives: top-dose activity change, positive = activation, actives largely listed as activators. AID 1458; also: % of control where 0% means no effect; nearly all actives have a fitted effect of over 55% in size
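qHTS luciferase splicing reporter: luminescence rises when SMN2 exon 7 is included in transfected HEK293 cells. Compound exposure lasted 30-36 h at 37C, with 4.5 mM final sodium butyrate as control, followed by a ONE-Glo read.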
FLuc counter: counter-screen for miR-21 project: firefly luciferase inhibitors or activators | purified FLuc, Km substrates, luminescence inhibition | AID 588342 | Potency, µM (doses to about 57.5 µM), without a hit: top-dose activity change, negative = inhibition, actives largely listed as inhibitors | actives 6.9% (n = 360,000);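 also: plate controls were vehicle for no effect and reference inhibitor for full effect; nearly all actives have a fitted effect of over 55% in size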
Target sequence (P08659 whole entry, looked up): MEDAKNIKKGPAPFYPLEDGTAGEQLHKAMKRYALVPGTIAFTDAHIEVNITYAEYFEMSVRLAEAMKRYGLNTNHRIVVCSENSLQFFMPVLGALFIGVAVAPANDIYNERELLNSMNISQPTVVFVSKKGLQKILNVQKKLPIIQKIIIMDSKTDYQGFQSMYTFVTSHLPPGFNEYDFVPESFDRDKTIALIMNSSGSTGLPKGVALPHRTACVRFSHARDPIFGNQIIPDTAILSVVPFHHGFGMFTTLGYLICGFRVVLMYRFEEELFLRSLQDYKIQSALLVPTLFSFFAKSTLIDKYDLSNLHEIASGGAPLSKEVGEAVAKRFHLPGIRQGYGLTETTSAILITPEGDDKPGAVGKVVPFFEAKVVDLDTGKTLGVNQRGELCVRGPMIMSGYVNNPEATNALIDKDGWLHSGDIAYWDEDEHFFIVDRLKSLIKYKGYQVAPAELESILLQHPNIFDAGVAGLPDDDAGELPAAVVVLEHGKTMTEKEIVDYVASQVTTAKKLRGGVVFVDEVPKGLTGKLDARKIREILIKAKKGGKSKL
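Purified P. pyralis luciferase (10nM final) with 10uM D-luciferin and 10uM ATP (Km levels) in 50mM Tris acetate pH 7.5, 10mM Mg acetate, 0.01% Tween-20, 0.05% BSA; qHTS 6-point titration, ~60 µM downward; luminescence read.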
NPC1 promoter act: NPC1 promoter activation | Huh7 NPC1 promoter luciferase reporter, 24 h | Potency, µM (series often up to 9.22 µM), for the others: at the highest dose activation, hits mostly activators | actives 2.4% (n = 320,000) | AID 485313; also: % of control where 0% means no effect; nearly all actives have a fitted effect of over 60% in size
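NPC1 promoter–luciferase Huh7 cells; 24 h compound; luminescence.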
* hit, by the source's call; ? = inconclusive; nt = no result given; [ ] = another dose, or the depositor's remark. Most compounds without a hit are left out; they make up all but 7.3% or so of the library. Unless noted, calls follow the shape of the dose curve; as a rule, active = well fitted curve in the direction sought with a large enough effect; inconclusive = small, poorly fitted or top-dose-only effect, or another doubt; inactive = no such curve, though single readings can be large; an effect the other way counts as inactive or inconclusive. Potency is read from the fitted curve at half-maximal effect.

SMILES	ELG1 genotoxic	Rab9 promoter act	uPA surface inh	SMN2 splice enh	FLuc counter	NPC1 promoter act
Cc1ccc(NC(=O)Cn2ccc([N+](=O)[O-])n2)cc1C	-0.3%	-1.3%	2.5%	-11.3%	-4.9%	-0.3%
O=C(c1ccccc1)c1nc[nH]c1C(=O)Nc1ccccn1	?	3.0%	-4.4%	1.7%	-17.5%	15.0%
CCCOc1ccc(-c2cnc(N)s2)cc1	?	3.16µM*	?	17.8µM*	10.7µM*	?
CN(C)CCNC(=O)CCCn1c(=O)c2cccn2c2ccccc21	nt	nt	nt	nt	15.1µM*	nt
Cc1cc(C)cc(OC(C)C(=O)Nc2ccc(S(=O)(=O)Nc3cc(C)nc(C)n3)cc2)c1 (centres undefined)	-3.1%	1.4%	-9.8%	nt	1.9%	-5.5%
Cc1ccc(CSc2nnc(-c3ccco3)o2)cc1	?	3.98µM*	-0.6%	19.6%	12µM*	?
O=[N+]([O-])c1cc(/C=N/Nc2nc3ccccc3[nH]2)c(O)cc1O	?	-27.9%	-13.2%	-65.2%	23.9µM*	-30.6%
CCOc1ccc(/C=N/Nc2nc(C)cs2)c(O)c1	16.2%	1.78µM*	11.5%	nt	3.79µM*	1.58µM*
O=C(N/N=C(\c1ccccc1)c1cccnc1)c1cccc(F)c1	16.4µM*	-36.7%	3.5%	nt	-4.9%	-13.2%
CSC1=NC2(CCN(C(=O)NC3CCCCC3)CC2)N=C1c1ccc(C(C)(C)C)cc1	nt	nt	nt	nt	-15.5%	nt
COC(=O)c1c(-c2ccc(OC)cc2)sc2ccc(N3CCOCC3)cc12	4.3%	nt	-3.1%	nt	nt	nt
Cc1ccc(NC(=O)c2ccco2)cc1C	?	3.98µM*	-7.6%	15.8µM*	9.53µM*	2.82µM*
Cc1ccc(CNC(=O)Cn2c(=O)cc(C(F)(F)F)c3c(C)nn(C)c32)cc1	nt	nt	nt	nt	-8.2%	nt
C[C@@]12CCC[C@H]1C1CC[C@H]3C[C@H](O)CC[C@]3(C)C1CC2 (some centres undefined)	nt	nt	nt	-3.1%	nt	nt
Cc1ccc(S(=O)(=O)N2CCN(c3ccccc3)CC2)cc1C(N)=O	-4.2%	0.8%	4.1%	-18.7%	0.9%	1.3%
COc1ccc(/C=C(/C(=O)Nc2ccccc2C(=O)N2CCCC2)c2ccccc2)cc1	-10.5%	-3.0%	-3.0%	-15.4%	0.4%	-0.8%
N/C(=N\OC(=O)c1ccc2c(c1)OCO2)c1cccnc1	?	?	-11.9%	nt	1.2µM*	?
CCCCC(=O)Nc1nc(C)c(C(C)=O)s1	8.4%	5.3%	5.5%	-0.2%	-1.5%	1.0%
CCc1ccc(NC(=O)c2ccc3ncsc3c2)cc1	?	3.55µM*	nt	8.91µM*	2.69µM*	1.41µM*
CCCc1cc(=O)[nH]c(Nc2cc(OC)ccc2OC)n1	-1.6%	-0.7%	6.0%	1.26µM*	0.0%	0.7%
COc1ccc(C)cc1NC(=O)Nc1ccc2c(c1)CCC2	2.6%	-0.5%	8.4%	nt	9.53µM*	2.1%
COc1ccccc1N1CCN(C(=O)c2cnn(-c3cccc(Cl)c3)c2C2CCN(C(=O)OC(C)(C)C)CC2)CC1	nt	nt	nt	nt	2.2%	nt
CCC/C(=N/NC(=O)c1ccc2c(c1)OCO2)c1cccs1	12.7%	?	-3.1%	20µM*	16.9µM*	13.2%
Cn1cccc1C(=O)C(=O)Nc1cccc(Cl)c1Cl	?	21.6%	3.2%	25.1µM*	2.39µM*	4.8%
Fc1cc(Br)ccc1COc1ccc(-c2nnco2)cc1	?	2.51µM*	-3.4%	nt	?	2.51µM*
SMILES	ELG1 genotoxic	Rab9 promoter act	uPA surface inh	SMN2 splice enh	FLuc counter	NPC1 promoter act
C/C(=N\Nc1nc(C(C)(C)C)cs1)c1ccc(O)cc1	?	?	-8.7%	nt	21.3µM*	?
CCN(CC)S(=O)(=O)c1cc(-c2nnc(Nc3ccc(OC)c(C(N)=O)c3)c3ccccc23)ccc1C	nt	nt	nt	-39.9%	?	nt
COc1ccc(/C=C/C(=O)c2ccc(OC)cc2OC)cc1	4.7%	11.9%	?	nt	12µM*	20.3%
Cc1csc(NC(=O)CSc2nnc(NC(=O)COc3ccccc3)s2)n1	8.2%	11.8%	-1.2%	25.9%	2.13µM*	6.3%
C=CCNC(=O)COc1ccc(Br)cc1Cl	13.7%	?	-6.0%	?	16.9µM*	?
CN(C)C=Nc1ccc2nn(-c3ccccc3)nc2c1	?	1µM*	-3.1%	5.01µM*	5.36µM*	2.82µM*
CS/C(N)=N/N=C/c1cc(C)ccc1O	7.3µM*	0.159µM*	-13.4%	nt	1.2µM*	1.12µM*
O=C(NC(=S)Nc1cccc2[nH]ncc12)c1ccccc1	-4.4%	2.51µM*	-2.0%	?	?	3.16µM*
CCc1cc(C(=O)N2CCCC(CNC(=O)c3ccc(-c4ccccc4)cc3)C2)no1 (centres undefined)	-4.7%	27.2%	-2.2%	nt	12µM*	-3.5%
O=C(O)c1ccc(Cl)c(Cl)c1	nt	nt	nt	-13.1%	nt	nt
O=C(NC1CCCC1)c1ccc2c(=O)n(Cc3ccccc3)c(SCc3cccc([N+](=O)[O-])c3)nc2c1	nt	nt	nt	nt	0.1%	nt
CCCC12CN3CC(CCC)(CN(C1)C3c1c[nH]c3ccccc13)C2=O (centres undefined)	nt	nt	nt	nt	0.3%	nt
COc1ccc(CNC(=O)C2CCN(C(=O)N3CCOc4ccc(Cl)cc43)CC2)cc1	nt	nt	nt	nt	-10.8%	nt
O=C(c1cc(-c2ccc(F)cc2)nc2ccccc12)N1CCN(C2CCS(=O)(=O)C2)CC1 (centres undefined)	-0.2%	19.2%	?	nt	9.53µM*	8.8%
CCCCNc1nc2c(c(=O)n(Cc3ccc(Cl)c(Cl)c3)c(=O)n2C)n1C	nt	nt	nt	0.3%	4.4%	nt
CCOC(=O)c1noc2ncnc(N3CCN(c4cccc(C(F)(F)F)c4)CC3)c12	nt	nt	nt	nt	0.9%	nt
Cc1ccc(NC(=O)C(C)N=C2NS(=O)(=O)c3ccccc32)cc1F (centres undefined)	?	?	4.7%	nt	?	27.6%
Cc1ccc(NC(=O)OCc2cc(-c3ccccc3)on2)cc1	14.9%	18.7%	0.4%	20.2%	?	14.2%
CCN(CC)C1CCN(C(=O)c2cc(COc3ccccc3SC)on2)C1 (centres undefined)	0.9%	2.0%	2.1%	nt	6.0%	2.5%
COc1ccc(OC)c(CCNC(=O)Cn2nc(C)n3c(cc4sccc43)c2=O)c1	nt	nt	nt	-0.7%	0.5%	nt
COc1ccccc1N1CCN(C(=O)c2ccc3c(Cl)c4c(nc3c2)CCCC4)CC1	-2.4%	-8.4%	4.47µM*	-21.2%	3.5%	-3.5%
COC(=O)Cn1c(=NC(=O)c2cccc(OC)c2)sc2cc(OC)ccc21	-1.5%	11.2%	-2.0%	-8.1%	3.01µM*	11.9%
Cc1cc(C)cc(NC(=O)N2CCc3ccccc3C2)c1	?	?	-3.2%	nt	19µM*	?
COc1ccc(C(=O)c2ccccc2O)c(O)c1	4.7%	2.1%	-7.1%	1.6%	0.8%	-1.3%
CCc1cnc2c(c1SCc1ccccc1C)c(=O)n(C)c(=O)n2C	nt	nt	nt	nt	-10.7%	nt
